Rows were chosen to be rich in hits. Some 4.5% of all compounds tested hit in one or more screens of this group.
hcDAF12 agonist – activates DAF-12 receptor from parasite H. contortus. HEK293 hcDAF-12 lit1-tk-luc reporter, luminescence; 0% DMSO, 100% Δ7-dafachronic acid. activation, % at 6.8 µM. 1.4% of 370,000 active;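 active means activation above the mean of all tested compounds plus 3 SD, cut at about 5.5% in these data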;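 further: 100% = response to 3 µM Δ7-dafachronic acid high control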
hgDAF12 agonist – hgDAF-12 agonism, primary luciferase screen; activation, % at 6.8 µM; 1.8% of 370,000 active; HEK293 GAL4-hgDAF12 UAS-luciferase reporter, agonist luminescence; normalized to butyrate control; AID 687014;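 active means activation above a cutoff set at the mean of all screened compounds plus 3 SD, cut at about 10% in these data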;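 further: 0% = DMSO wells and 100% = sodium butyrate wells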
FXN GAA850 act – activators of GAA850 frataxin (FXN) promoter; HEK293 lucGAA850 FXN promoter luciferase reporter, 24 h; percent of 10 µM SAHA response; activation, % at 6 µM; 0.56% of 360,000 active; AID 540364;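 active means activation above the average of all compounds screened plus 3 SD, cutoff fixed separately per campaign, cut at about 7.5% in these data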;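 further: 0% = DMSO wells and 100% = 10 µM SAHA wells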
ssDAF-12 act – activates DAF-12 receptor from parasite S. stercoralis; AID 652126; activation, % at 6.8 µM; 1% of 370,000 active; HEK293 ssDAF-12/GRIP1 lit1-tk-luc reporter, luminescence; % of 3 µM dafachronic acid response;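 active means activation above the mean over all tested compounds plus 3 SD, cut at about 0.9% in these data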;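 further: 0% = DMSO-only wells and 100% = 3 µM delta7-dafachronic acid wells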
DAX1 inh-1 – inhibitors of human orphan nuclear receptor DAX1 (NR0B1); P51843; HEK293 Gal4-DAX1 luciferase reporter, luminescence; inhibition, % at 6.75 µM; 0.99% of 340,000 active;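 active means inhibition above the mean over all tested compounds plus 3 SD, cut at about 4.2% in these data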;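 further: 0% = DAX1-transfected cells with DMSO and 100% = empty-vector control cells with DMSO; inhibition shows as a rise in luminescence from relieved DAX1 repression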
Target sequence (P51843 207-470 limits assumed): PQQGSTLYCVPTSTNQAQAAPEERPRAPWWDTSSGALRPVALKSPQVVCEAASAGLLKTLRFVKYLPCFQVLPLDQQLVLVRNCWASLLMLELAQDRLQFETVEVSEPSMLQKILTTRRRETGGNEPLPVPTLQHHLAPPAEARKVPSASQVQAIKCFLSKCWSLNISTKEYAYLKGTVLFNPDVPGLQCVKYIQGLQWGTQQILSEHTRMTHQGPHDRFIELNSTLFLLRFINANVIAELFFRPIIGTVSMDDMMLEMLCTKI
DAX1 inh-2 – inhibitors of DAX1 repression of SF-1 activated StAR promoter. HEK293T StAR-luciferase reporter, SF-1/DAX-1 repression relief. inhibition, % at 6.8 µM. 1.1% of 370,000 active;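 active means inhibition above the mean over all tested compounds plus 3 SD, cut at about 3.6% in these data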;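 further: 0% = DAX-1 cells with DMSO and 100% = cells lacking DAX-1 with DMSO; higher inhibition means more luminescence from relief of DAX-1 repression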
Starred values were filed as active, the others as inactive; . = no result given.

SMILES	hcDAF12 agonist	hgDAF12 agonist	FXN GAA850 act	ssDAF-12 act	DAX1 inh-1	DAX1 inh-2
N#Cc1cccc(Cn2ccc3ccc(-c4ccc5ccn(Cc6ccccc6)c5c4)cc32)c1	-1	3	.	0	.	-1
CC1CCCCC1=NNC(=O)c1ccccc1 (stereo not drawn)	2	10	4	0	5.9*	4.1*
Cc1ccc(OCCSc2nc3ncnc(N)c3[nH]2)cc1	-1	0	4	-2	4.3*	1
CC(C)CNC(=O)OCc1cn(Cc2cc(F)cc(F)c2)nn1	-1	1	.	-1	.	-1
O=C(O)c1cc(-c2cc3ccccc3o2)nn1-c1ccccc1	5.8*	2	2	2.5*	1	0
O=C(CNC(=O)c1ccc(Cl)cc1Cl)OCCOc1ccccc1	-1	-2	0	-1	1	3.9*
Cc1nc(N2CCN(c3ccccn3)CC2)c2c(C)c(C(=O)Nc3ccccc3F)sc2n1	0	-1	4	0	5.3*	1
Cc1ccc(-n2c(SCC(=O)Nc3ccc4c(c3)OCCO4)nnc2-c2ccccn2)cc1	-2	4	.	-1	.	0
O=C(Nc1cc(Br)ccc1O)c1cc(-c2ccc3c(c2)OCO3)on1	5	5	3	0	5.7*	0
COc1cc(C(=O)N=c2sc3ccccc3n2C)cc(OC)c1OC	-2	-2	3	-1	-2	0
O=c1c(-c2cccnc2)nc2ccccc2n1C(c1ccccn1)c1nc2ccccc2[nH]1 (stereo not drawn)	1	-1	.	-1	.	0
O=C(COC(=O)c1cc[n+]([O-])cc1)Nc1ccc(SC(F)F)cc1	0	1	1	1.2*	0	1
COc1cccc(N=Cc2c(O)n(-c3cccc(C)n3)c(=O)c3ccccc23)c1	-2	-3	-4	-2	-1	-1
COC(=O)c1c(N)[nH]c(C(=O)c2ccccc2)c1-c1ccccc1Br	-1	5	.	-1	.	1
COc1cccc(CNC(=O)CNC(=O)N2CC(=O)Nc3ccccc32)c1	-1	1	-1	-1	1	3.7*
CC1CC(C(O)c2ccccn2)C(=O)C(C(O)c2ccccn2)C1 (stereo not drawn)	-2	0	0	2.0*	-1	0
Cc1ccc(-n2c(SCC(=O)Nc3ccc(S(=O)(=O)Nc4nccs4)cc3)nnc2-c2cccs2)cc1	0	-2	.	-1	.	1
Clc1ccccc1N/N=C/c1ccc2c(c1)OCO2	4	10	3	-1	4.3*	2
OCCCN1CCC2(CCC(c3ccccc3)CC2)C1 (stereo not drawn)	2	2	.	-2	.	0
O=C(Nc1ccc(Cl)cc1)Nc1ccccn1	4	12*	5	0	4	1
COC(=O)[C@H]1C[C@@]2(C#N)c3ccccc3N(C(=O)OC(C)(C)C)[C@H]2N1C(=O)OC(C)(C)C	-1	1	.	-1	.	0
O=C(CSc1nnc(SCc2ccccc2Cl)s1)N/N=C/c1c[nH]c2ccccc12	6.4*	0	2	0	-1	0
COc1ccc(-n2c(SCC(N)=O)nnc2-c2ccco2)cc1	4	5	1	1	4.5*	1
COc1ccc(CCC(=O)Nc2ncc(C)s2)cc1	1	4	2	2.2*	1	0
O=C(Nc1nccs1)c1cc(Cl)ccc1[N+](=O)[O-]	1	3	2	-1	-1	0
SMILES	hcDAF12 agonist	hgDAF12 agonist	FXN GAA850 act	ssDAF-12 act	DAX1 inh-1	DAX1 inh-2
Cc1ccccc1NC(=O)OC1CC2CC1[C@H]1CCCCN1[C@H]2Cc1ccccc1 (stereo partly drawn)	-2	0	.	-1	.	1
O=[N+]([O-])c1cccc(-c2ccc3nnc(SCc4cccnc4)n3n2)c1	1	3	1	-2	1	-1
CCOC(=O)[C@@]12CCCC=C1N(CCc1ccc(Cl)cc1)C(=O)[C@H]2CC(=O)NCc1ccccc1	-3	1	.	-1	.	-2
CN1CCN(NC(=O)CN2C(=O)S/C(=C\c3c(Cl)cccc3Cl)C2=O)CC1	0	-1	0	-1	5.2*	-1
Cn1c(Cl)c(C(=O)Nc2ccccc2)c2ccccc21	6.5*	3	5	0	-1	0
COc1ccc(Cl)cc1N(C(C)=O)c1nc(C)cc(C)c1C#N	5.9*	0	1	-1	5.1*	0
Cn1c(COc2ccc([N+](=O)[O-])cc2)nnc1SCC(=O)NCC1CCCO1 (stereo not drawn)	-2	0	1	1.0*	-1	0
COC(=O)c1sc(=S)n(Cc2ccccc2)c1C	-1	1	-2	-1	12*	0
O=C(Nc1ccccc1O)c1cc2cc(Br)ccc2oc1=O	2	7	4	1.1*	2	0
COC(=O)[C@@H](C)NC(=O)c1ccc2oc(CCc3ccccc3)nc2c1	4	11*	3	0	3	0
COc1cccc(C2CC(c3ccccc3OC)n3ncnc3N2)c1 (stereo not drawn)	0	0	0	-1	5.5*	0
CCC(c1nnnn1-c1ccc2c(c1)OCCO2)N1CCN(C)CC1 (stereo not drawn)	-2	2	.	-1	.	0
COc1ccc(C(=O)NCC(=O)OCC(=O)Nc2sccc2C#N)cc1OC	4	5	2	1.1*	6.4*	1
O=C(N/N=C\c1ccccc1)c1ccccc1-n1cccc1	4	3	3	1.2*	2	-1
Cc1ncoc1C(=O)N1CCc2c([nH]c3ccccc23)C1C(C)(C)C (stereo not drawn)	5.6*	0	4	1.0*	1	3
Cn1nccc1C(=O)N1CCc2c([nH]c3ccccc23)C1c1ccc(F)cc1 (stereo not drawn)	1	1	0	1.0*	0	0
O=c1c(-c2ccco2)nc2ccccc2n1C(c1ccccn1)c1nc2ccccc2[nH]1 (stereo not drawn)	3	4	.	1.1*	.	1
Cc1ccc(-c2cc(C(=O)NN=Cc3cccc4ccccc34)[nH]n2)cc1C	0	12*	.	-1	.	-2
CC(=O)Nc1ccc(S(=O)(=O)Nc2nc3ccccc3nc2Nc2ccc(S(N)(=O)=O)cc2)cc1	3	0	0	-1	1	0
CC(C)CN1C(=O)N2CCc3ccccc3C2CS1(=O)=O (stereo not drawn)	0	3	.	-1	.	1
CC(C)(C)c1cc(-c2ccccc2)no1	-1	1	2	-1	0	0
CN[C@H]1C[C@H]2c3[nH]c4c(-c5ccc6c(c5)OCO6)cccc4c3CCN2C[C@H]1[C@H](C)O	-3	0	.	-1	.	-1
O=C(NCC1CCCO1)c1cccc2ccccc12 (stereo not drawn)	-2	3	0	0	2	0
Cc1ccccc1Cn1cc(COC(=O)N(C)Cc2ccccc2)nn1	0	2	.	0	.	-1
Clc1ccc(-n2c(SCc3cccc4ccccc34)nnc2-c2ccco2)cc1	-4	0	.	-2	.	-1

Screening data from PubChem BioAssay.
